LmPK inh: inhibitors of Leishmania mexicana pyruvate kinase; 0.37% of 290,000 active; Potency, µM (highest dose often 57.5 µM), without a hit: at the highest dose activity change, negative = inhibition, hits mostly inhibitors; purified LmPK, Kinase-Glo ATP luminescence, 1 h; Q27686; note: potency is the fitted concentration of half-maximal effect; % is set by controls: 0 for no effect and ±100 for the full control effect
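Purified LmPK (0.1 nM) converted ADP (0.1 mM) to ATP with PEP (0.5 mM) in imidazole buffer pH 7.2 with KCl and MgCl2, 1 h at room temperature. ATP was read by Kinase-Glo luminescence; data normalized to uninhibited and no-enzyme controls.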
FBPA Giardia inh: inhibitors of Giardia lamblia fructose-1,6-bisphosphate aldolase. purified Giardia FBPA. Potency, µM (series often up to 59.6 µM), without a hit: at the highest dose activity, negative = inhibition, usual class: inhibitors. 0.71% of 290,000 active. AID 2451; note: potency is the fitted concentration of half-maximal effect; % is set by controls: 0 for no effect and ±100 for the full control effect; nearly all actives have a fitted effect of over 55% in size
Target sequence (A8B2U2 whole entry, looked up): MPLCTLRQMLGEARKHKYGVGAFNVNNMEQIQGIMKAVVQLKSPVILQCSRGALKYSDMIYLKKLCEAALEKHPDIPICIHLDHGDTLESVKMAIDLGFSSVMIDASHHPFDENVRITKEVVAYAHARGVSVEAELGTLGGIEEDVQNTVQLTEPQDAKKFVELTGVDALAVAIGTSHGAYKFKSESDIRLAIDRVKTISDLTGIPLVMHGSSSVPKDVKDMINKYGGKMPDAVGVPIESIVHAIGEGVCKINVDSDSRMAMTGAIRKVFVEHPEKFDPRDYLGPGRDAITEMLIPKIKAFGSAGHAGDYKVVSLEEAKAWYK
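40 nM FBPA preincubated 10 min at RT with compound (up to 57.5 uM final), then substrate plus GAPDH/TPI/NAD/arsenate coupling and diaphorase/resazurin added. Fluorescence read after 20 min at RT, 525/598 nm.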
CHX counter: counter-screen for Shiga toxin inhibitors: cycloheximide protein synthesis inhibition. cell reporter, cycloheximide protein synthesis inhibition counterscreen. max response, %. 12% of 300,000 active; in the data active = max response mostly above about 13%, no sharp cut-off; inactive = mostly below about 14%; note: read at 38.3 µM for the half of the compounds with a filed dose; 0% is about no effect
Sm TGR inh: blocks Schistosoma mansoni thioredoxin glutathione reductase; Q962Y6; purified TGR, DTNB reduction, TNB absorbance 405 nm; Potency, µM (titrated, usually from 114 µM), for inactives: at the highest dose activity change, negative = inhibition, actives largely listed as inhibitors; 3% of 360,000 active; AID 485364; note: potency is the fitted concentration of half-maximal effect; % is set by controls: 0 for no effect and ±100 for the full control effect; nearly all actives have a fitted effect of over 60% in size
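Kinetic colorimetric format: TGR-catalysed, NADPH-driven DTNB reduction monitored via TNB absorbance. Enzyme dispensed at 20 nM; compound exposure 15 min at room temperature before reaction start.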
Tb PYK inh: T. brucei pyruvate kinase inhibition. TbPYK enzyme, Kinase-Glo Plus ATP luminescence, 45 min. Potency, µM (top dose mostly 76.8 µM), without a hit: top-dose activity, negative = inhibition, usual class: inhibitors. 0.12% of 410,000 active. AID 624173; note: potency is the fitted concentration of half-maximal effect; % is set by controls: 0 for no effect and ±100 for the full control effect; nearly all actives have a fitted effect of over 50% in size
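T. brucei PYK with substrate was exposed to pin-transferred compounds across a concentration series, then started with 130 uM ADP (final). After 45 min at room temperature, Kinase-Glo Plus luminescence was read, normalized and curve-fitted.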
Shiga inhibitor: Shiga toxin inhibition; Vero cells, Shiga toxin protein synthesis inhibition reporter; inhibition, % at 38.7 µM; 9.2% of 290,000 active; in the data active = inhibition mostly above about 28%, no sharp cut-off; inactive = mostly below about 43%; note: 0% is about no effect
The depositor's hits bear a star; ? = inconclusive; · = no result given; [ ] = dose if it differs, or a comment. The full list was thinned out, with hits kept by preference. Unless noted, calls come from the whole dose curve; as a rule, active = well fitted curve in the direction sought with a large enough effect; inconclusive = small, poorly fitted or top-dose-only effect, or another doubt; inactive = no such curve, though single readings can be large; an effect the other way counts as inactive or inconclusive.

SMILES	LmPK inh	FBPA Giardia inh	CHX counter	Sm TGR inh	Tb PYK inh	Shiga inhibitor
CCCN(CC(=O)Nc1ccccc1OC)C(=O)c1ccc2c(c1)NC(=O)C(C)S2 (centres undefined)	·	·	·	-6%	-7%	·
COc1cc(-c2n[nH]c(=S)n2-c2ccc(C)cc2)cc(OC)c1OC	9%	-23%	17*	10%	8.9µM*	3
CCOc1cccc(C(=O)Nc2ccc(-c3nc4cc(C)cc(C)c4o3)cc2)c1	·	·	·	-12%	2%	·
Cc1ccc(S(=O)(=O)Nc2cc(C(=O)NCCN(C)C)ccc2N2CCCC2)cc1	-4%	5%	-4	-20%	-1%	-8
CCCCNC(=S)Nc1ccc(-c2nc3ccc(C)cc3s2)cc1	-2%	7%	65*	-1%	-19%	51*
Cn1ccsc1=NC(=O)c1cccc(OC(F)F)c1	-3%	9%	45*	-6%	-7%	92*
CC(C)c1ccc(C(=O)NN2CCOCC2)cc1	-2%	·	-1	-9%	3%	-20
CCN(CC(=O)Nc1ccc(NC(C)=O)cc1)Cc1c(O)ccc2cc(Br)ccc12	8%	3%	-3	0.79µM*	-1%	21
Nc1nonc1C(=O)N/N=C/c1ccc(-c2cccc([N+](=O)[O-])c2)o1	-10%	-25%	-6	-29%	6%	-5
CC(=O)OC[C@@H]1CN(Cc2ccccc2)C[C@H](n2cnc3c(NCc4ccc(F)cc4)ncnc32)O1	·	·	·	·	4%	·
Cc1noc(C)c1C(=O)OCC(=O)NCc1ccc(Cl)cc1	·	·	·	4%	7%	·
O=S(=O)(c1ccc(Cl)cc1)N1CCCC(c2nc(-c3ccc(F)cc3)no2)C1 (centres undefined)	·	·	·	0%	0%	·
CC(C)(C)c1ccc(NC(=O)COC(=O)c2ccc3ncsc3c2)cc1	·	·	·	-14%	-8%	·
O=S1(=O)c2ccccc2N=NN1Cc1ccc(Cl)c(Cl)c1	2%	-21%	5	4µM*	·	21
COc1ccc(Cn2c(SCc3ccc(C(=O)NC4CCCC4)cc3)nc3cccnc32)cc1	·	·	·	-3%	-10%	·
O=C(Nc1ccc2c(c1)C(=O)NC2=O)c1ccc2ncsc2c1	-1%	1%	22*	-2%	0%	92*
CN(Cc1cnccn1)C(=O)CC1C(=O)NCCN1Cc1c(F)cccc1Cl (centres undefined)	-7%	-8%	7	32µM*	-6%	24
CCCC(=O)Nc1cccc(NC(=O)c2ccc3c(c2)OCCO3)c1	-16%	-1%	23*	-11%	-9%	64*
O=C(N/N=C/c1cccs1)C(O)c1ccccc1 (centres undefined)	5%	1%	-1	-2%	2%	20
N#C/C(=N/Nc1ccc(S(=O)(=O)N2CCOCC2)cc1)C(N)=O	-1%	-11%	-3	4%	-11%	-9
Cc1nc2scc(-c3ccccc3)c2c(=O)o1	-2%	7%	-6	-5%	-1%	-21
N#C/C(=C\c1ccc(OC(=O)c2cccs2)cc1)c1nc2ccccc2[nH]1	2%	-4%	58*	2%	-1%	145*
O=C(Oc1ccc(N(C(=O)c2ccncc2)S(=O)(=O)c2ccc(Cl)cc2)cc1)c1ccncc1	-4%	-5%	-2	18µM*	-11%	19
COc1ccc(NC(=O)NCCc2cccc(Cl)c2)cc1OC	0%	-1%	34*	·	3%	39
O=C(Nc1ccccc1O)c1ccc(C(=O)c2ccccc2)o1	3%	0%	27*	-25%	3%	35*
SMILES	LmPK inh	FBPA Giardia inh	CHX counter	Sm TGR inh	Tb PYK inh	Shiga inhibitor
O=C(NC1CCCCCCC1)c1c(O)c2ccccc2[nH]c1=O	7%	1%	16*	6%	-4%	47*
Cn1cnnc1Sc1cc(N2CCN(S(=O)(=O)c3ccc4ccccc4c3)CC2)ccc1[N+](=O)[O-]	1%	-5%	11*	-8%	-1%	26
COc1ccc(OCC(=O)NNC(=O)C(=O)Nc2ccccc2)cc1	·	·	·	·	-3%	·
O=C(O)CCCC(=O)Nc1nc(-c2ccccc2)cs1	-8%	16%	-3	-3%	1%	-10
COCCNc1nc(-c2ccccc2Cl)nc2ccccc12	·	0%	·	·	·	·
N#C/C(=C/c1ccccc1[N+](=O)[O-])c1nnc2n1CCCCC2	-7%	1%	-2	6%	-6%	-3
O=C(N/N=C/c1ccc(N2CCOCC2)o1)c1ccccc1[N+](=O)[O-]	-8%	-11%	-1	8.9µM*	?	14
CCC(CC)C(=O)Nc1cccc(-c2nc3ccccc3s2)c1	·	·	·	2%	-6%	·
Cc1ccccc1Cn1nnc(-c2ccc(F)cc2)n1	6%	1%	19*	10%	2%	30*
O=C(N/N=C\c1ccc(CNS(=O)(=O)c2ccccc2)o1)C(=O)Nc1ccc(F)cc1	2%	2%	14*	2%	-8%	-4
Cc1c(-c2nc(-c3ccc4c(c3)OCO4)no2)nnn1-c1cccc(C(F)(F)F)c1	·	·	·	8%	-5%	·
O=C1C2C3C=CC(CC3)C2C(=O)N1c1ccc([N+](=O)[O-])cc1 (centres undefined)	-9%	1%	-2	20µM*	1%	5
Cn1c(-c2ccccc2)c(C(=O)CC#N)c2ccccc21	-1%	7%	-3	10%	-1%	-10
CCC(=O)Nc1ccc(-c2nnc3c4ccccc4c(C)nn23)cc1	·	·	·	6%	1%	·
COc1ccccc1/C=C/C(=O)NCCC1=CCCCC1	-3%	4%	29*	·	1%	118*
CCN(c1ccccc1)S(=O)(=O)c1cc(C(=O)Nc2cccc(Cl)c2)ccc1F	3%	1%	13	-10%	-6%	-15
Cc1ccc(NC(=S)NC(=O)c2c(-c3ccccc3Cl)noc2C)cc1	1%	·	3	-1%	8%	-12
C=C(C)CSc1nc2nc(C)c(Br)cc2[nH]1	-2%	-13%	30*	4%	·	81*
CC(CCc1ccccn1)(CCc1ccccn1)C(=O)c1ccccc1	·	·	·	·	-1%	·
Cc1ccc(SCCC(=O)NC(C)C)cc1	-6%	6%	19	-14%	2%	25
Cc1cccc(C(=O)Nc2nc(-c3ccc(Br)cc3)ns2)c1	·	·	·	-2%	0%	·
O=c1cc(CCl)[nH]c2nc3ccccc3n12	-11%	-6%	-3	22µM*	2%	14
COC(=O)c1ccc(C(=O)OC)c(NC(=O)Nc2ccc3c(c2)OCO3)c1	-13%	0%	25*	-12%	5%	62*
Cc1ccc(NC(=O)C2CCCO2)cc1[N+](=O)[O-] (centres undefined)	-5%	5%	28*	2%	-11%	31
Fc1ccc(/C=N/Nc2nc3ccccc3[nH]2)cc1F	2%	-1%	36*	-5%	-3%	118*
O=c1[nH]c(N/N=C\c2ccc3c(c2)OCO3)nc2ccccc12	-24%	-9%	53*	·	-9%	54*
CCOc1ccccc1CSc1nc2ccccc2[nH]1	1%	1%	19*	-1%	0%	22
O=C(CSc1ccc(Cl)cc1)N1CCCC1	0%	4%	46*	·	?	65

Screening results: PubChem BioAssay, National Center for Advancing Translational Sciences (NCATS)
